Results on 66 compounds are retold here after PubChem BioAssay AID463173 (ICCB-Longwood Screening Facility, Harvard Medical School, 2010).

Hit rate of the full screen: of about 52,000 compounds, about 4,300 (8.3%) were called active. Many of the other results were omitted from the sample, so actives are more common in it than they were. A number with no mark means an inactive call. No stated cut-off is given here; in the data, active means survival mostly below about 52% (no sharp cut-off); inactive means mostly above about 56%.

This assay deals with DeltatarO mutant. Description: growth inhibition of S. aureus wild type versus tarO mutant, primary screen, teichoic acid synthesis inhibitors, RN4220, OD600 (AID 463173). To be noted: OD600, 18 h, hits give low values, screened at 18.75 µg/mL (by protocol).
As for `CSc1ccc(C2c3[nH]c4ccccc4c3CCN2C(=O)CCc2ccccc2)cc1` (stereo unspecified), the survival is 87%.

Regarding `O=C(CSc1nnc2scc(-c3ccc(Cl)cc3)n12)Nc1ccc(F)cc1`, the survival was 57%. The result for `CC1CCN(C(=O)c2cc(-c3ccc(Cl)cc3)on2)CC1` reads 66%; that for `CCOC(=O)c1cc2c(ccn2-c2ccc(F)cc2)n1CC(=O)N1C(C)CCCC1C` (stereo unspecified), 103%; that for `CC1CCCN(C(=O)CSc2c3c(nc4cc(Cl)ccc24)CCCC3)C1` (stereo unspecified), -5% (active). Consider `O=C(NC1CCCCC1)N(Cc1ccccc1)Cc1cc2cc3c(cc2[nH]c1=O)OCCO3`, for which the survival is 52%.

Consider `CCOc1ccc(CNC(=O)c2ccc(NC(=O)N3CCCCc4ccccc43)cc2)cc1OC`, for which the survival was 73%. The result for `Cc1cc(Cl)c2cccc(Br)c2n1` reads 110%; that for `COc1ccc(Cn2nnnc2C(C(C)C)N2CCc3ccccc32)cc1` (stereo unspecified), 82%. Regarding `CCS(=O)(=O)c1ncc(Cl)c(C(=O)NCc2ccccc2)n1`, the survival was 50%. `CCc1ccc(NC(=O)CN2C(=O)CC(c3ccccc3)Sc3ccccc32)cc1` (stereo unspecified): the survival is 113%. Take `CC(=O)Nc1ccc(OCc2cc(=O)n3ccccc3n2)cc1`: the survival is 76%. For `Cc1c(C(=O)NCc2cccc(Cl)c2)sc2ncnc(N(C)C3CCCCC3)c12`, the survival was 101%. In the case of `COc1ccccc1CNC(=O)CSc1ncc(S(=O)(=O)c2ccc(C)c(Cl)c2)c(=O)[nH]1`, the survival is 124%. Regarding `CCCSc1nnc(NC(=O)c2cc(=O)c3ccccc3o2)s1`, the survival is 38% (active).

`Cc1ccc(N2CC(C(=O)NCc3nnnn3-c3ccc(C)c(C)c3)CC2=O)cc1` (stereo unspecified): the survival was 69%. Take `Cc1c(C(=O)N2CCC(C)CC2)c(S(=O)(=O)Nc2ccc(OC(F)(F)F)cc2)c(C)n1C`: the survival was 91%. Next, `CCCCc1nc2ccccc2c(C(=O)O)c1C`: 75%; `COc1ccc(-c2cn3c(n2)sc2cc(C(=O)NCCCN4CCCCC4)ccc23)cc1`: 69%; `Cc1cc(F)ccc1S(=O)(=O)Nc1ccc2oc3c(c2c1)CC(C)CC3` (stereo unspecified): 56%.

Take `O=C(CN1C(=O)COc2ccc(S(=O)(=O)Nc3ccccc3)cc21)Nc1cccc(Cl)c1`: the survival is 96%.

For `Cc1cc(N)c(O)cc1C`, the survival is 61%.

With `CC(=O)c1ccc(NC(=O)c2nc(-c3ccccc3)n(-c3ccc(Cl)cc3)n2)cc1`, the survival is 49% (active). As for `COc1ccccc1N1CCN(CC(O)COc2cc(C)cc(C)c2)CC1` (stereo unspecified), the survival is 71%. In the case of `Cc1cc(NC(=O)c2cc(-c3cccc(Cl)c3)on2)nn1Cc1ccc(Cl)cc1`, the survival is 43% (active).

With `COc1cccc(/C=C/C(=O)Nc2ccc3nc(N4CCN(C)CC4)cc(C)c3c2)c1OC`, the survival was 79%. As to `C=CCC(NCc1ccco1)c1ccccc1` (stereo unspecified), the survival is 69%. Next, `COc1ccc(CNCC#N)cc1OC`: 77%; `Clc1ccc(CCNC(c2ccc(Cl)cc2)c2nnc(-c3ccccc3)o2)cc1` (stereo unspecified): 98%; `CC(=O)N1CCC2(CC1)OC(=O)C(C)=C2C(=O)NCc1ccc(Cl)cc1`: 58%. In the case of `COc1cc2nc(SCc3cccc(Cl)c3)n3nc(CCn4nc(C)cc4C)nc3c2cc1OC`, the survival is 79%. With `CCOC(=O)c1cnn(-c2ccc(C(=O)Nc3cccc(C(C)=O)c3)cc2)c1N`, the survival was 55%. Regarding `c1nc(N2CCCC2)c2c3c(sc2n1)CCC3`, the survival was 70%. As for `COc1cccc(CNC(=O)C2CCC(CNS(=O)(=O)c3ccc(Br)s3)CC2)c1` (stereo unspecified), the survival was 71%. Next, `COc1cccc(/C=C/c2nc(C#N)c(NCCc3ccc(OC)c(OC)c3)o2)c1`: 41% (active); `CCC(Oc1ccccc1)C(=O)Nc1cccc(OCc2cc(=O)n3cccc(C)c3n2)c1` (stereo unspecified): 128%; `CCn1c(CN2CCOCC2)nc2cc(NC(=O)c3cc(OC)c(OC)c(OC)c3)ccc21`: 89%. As for `O=C(Nc1ccc(F)cc1F)c1cc2c(=O)n3ccccc3nc2s1`, the survival was 75%. Next, `CC(C)(C)c1ccc(CSc2n[nH]c(=O)[nH]c2=O)cc1`: 98%; `Cc1ccccc1Nc1sc(C(=O)c2ccc3c(c2)OCO3)c(N)c1S(=O)(=O)c1ccccc1`: 78%. Next, `CC(Sc1nnc(-c2ccccc2Br)o1)C(=O)Nc1cccc(Cl)c1` (stereo unspecified): 34% (active); `CCOc1ccccc1NC(=O)c1cnn2c(C(F)F)cc(-c3ccccc3)nc12`: 58% (active); `CC(C)Cn1c(-c2ccc(S(=O)(=O)N3CCCC3)cc2)csc1=Nc1ccccc1`: 58%. As to `Cc1cccc2cc(CN(Cc3ccco3)C(=O)N3CCOCC3)c(Cl)nc12`, the survival is 85%. Consider `CCOC(=O)c1noc2ncn(CC(=O)O)c(=O)c12`, for which the survival is 54%.

`COc1ccc(OC)c(NC(=O)CSC2=Nc3ccccc3C3=NC(CCC(=O)NCc4ccco4)C(=O)N23)c1` (stereo unspecified): the survival is 78%. Next, `CCc1ccc(CNC(=O)c2cnc(N3CCCCC3)c3ccccc23)cc1`: 94%. Regarding `Cc1ccc(C2=Nc3ccccc3N(CC(=O)NCc3ccc(Cl)cc3)C(=O)C2)cc1C`, the survival is 55%.

For `CCOC(=O)C1CCN(C(c2cccc(F)c2)c2c(O)cc(C)n(CCOC)c2=O)CC1` (stereo unspecified), the survival is 135%. Take `CCC1CN(C(=O)N2CCC(C(=O)N3CCN(c4cccc(C)c4C)CC3)CC2)c2ccccc2O1` (stereo unspecified): the survival was 62%.

On to `CCCCC1CCC(C(=O)N2CC(=O)Nc3ccc(F)cc3C2c2ccc(F)cc2)CC1` (stereo unspecified), for which the survival was 38% (active). Next, `O=C(Nc1cccc(C(=O)OCc2cc(=O)n3nc(C4CC4)sc3n2)c1)c1ccccc1`: 6% (active).

Turning to `CCCn1c(SCc2nc(-c3ccccc3C)no2)nnc1-c1ccc(Cl)cc1`, the survival is 47%. In the case of `N#Cc1ccccc1NC(=O)CC1Nc2ccccc2NC1=O` (stereo unspecified), the survival was 98%. The result for `CCOc1ccccc1CC1C(=O)Nc2ccc(Br)cc21` (stereo unspecified) reads 59%; that for `CC1CCC(NC(=O)c2ccc3c(c2)N(Cc2cccc(Cl)c2)C(=O)c2ccccc2S3=O)CC1` (stereo unspecified), 25% (active); that for `CCOc1ccc(C(=O)Nc2cccc(C(=O)OCc3cc(=O)n4nc(C5CC5)sc4n3)c2)cc1`, 83%. Turning to `COc1ccc(OCCn2c(NC(=O)c3ccc(OC)cc3)nc3ccccc32)cc1`, the survival was -2% (active). `CCOC(=O)c1cnc2c(ccc3ccccc32)c1Nc1ccc(OCC)cc1`: the survival is 5% (active). `COc1ccc(S(=O)(=O)N2CCC(C(=O)NC(C)c3ccccc3)CC2)cc1` (stereo unspecified): the survival is 79%. Next, `CCN(CC)S(=O)(=O)c1ccc(NC(=O)c2ccccc2)cc1`: 77%; `CC(=O)Nc1ccc(S(=O)(=O)N2CCN(Cc3ccccc3Cl)CC2)cc1`: 62% (active).

For the compound `CCOC(=O)/C=C(\C)Nc1cc(-c2ccc(Cl)cc2)[nH]n1`, the survival is 68%.

Take `CCOc1ccc(CNC(=O)c2cc3ccccn3n2)cc1OC`: the survival was 74%. Take `COc1ccc(N(C)C(=O)c2oc(=O)c3ccccc3c2-c2ccc(C)cc2)c(OC)c1`: the survival was 97%.

As to `Cc1cccc(C(=O)NCC(=O)OCc2cc(=O)n3nc(CC(C)C)sc3n2)c1`, the survival was 105%.
